Test results taken from the OligoGym collection.

Target: APOA4
Experiment: pooled miR-30 sensor sort-seq; sequence = guide strand
Conditions: shRNA
Note: reference of the scale not given here.

Row | Sequence | sensor-assay potency score (higher = more potent)
1 | TCGGAACTCCTCCACCTGCTGG | -1.28
2 | TTCTCCTTGAAGGTGCTGAAGA | -1.33
3 | TTGGCCTTGAGCTCGTCGGCGT | -0.576
4 | AAGTAGTCCCACATCACCGTGG | -0.243
5 | TTGAAGGTGCTGAAGAAGGAGT | -1.02
6 | TTCTTCTTCATCTGGAAGGTCA | -0.417

Target: APOBEC1
Experiment: as above
Conditions: shRNA

Row | Sequence | sensor-assay potency score (higher = more potent)
7 | TTTTGTTGATCCATGTGCCAAA | -1.26
8 | TATAAAATTAACTTCCACGTGA | 0.0953
9 | TAAAATTAACTTCCACGTGATT | -0.973
10 | TGAAAATCTCTTTCTGACGTAA | -0.0382
11 | TCCACTGTTAACAAGGTCCCTG | -0.838
12 | TAGTTGACAAAATTCCTCCAGC | 0.113
13 | TAGAAGACGTCAAACTCCCAGG | -0.81
14 | TTTTATAAAATTAACTTCCACG | -0.657
15 | TTGCCGATTTTGTTGATCCATG | -1.51
16 | TTAACTTCCACGTGATTGGTGG | 0.311
17 | TACAACATCATCCACAGAGGTG | -0.853
18 | TTAAACAGGGTGGAAGACTTAG | -0.633
19 | TTTTTATAAAATTAACTTCCAC | -0.469
20 | TTTAGTGGGTCATCATTGCTTG | -0.449
21 | ATAATCTGAATAGTTACTCCAC | 0.108
22 | TTGATTTCGTAGAGCAGACAGG | -1.09
23 | TAGAATTATGCAGTGCAGCTCC | 0.275
24 | TTTTTGCCTGAGCTTCGCCAGA | -1.38
25 | TAGAGTCACACCAGGGTGCCGA | -0.942
26 | TTTCGTAGAGCAGACAGGCCTC | -0.178
27 | AATTATGCAGTGCAGCTCCAGT | -0.901
28 | TAATCTGAATAGTTACTCCACT | -0.77
29 | TAACAAGGTCCCTGAGACCTTG | -0.747
30 | TTGAAATCTTTAAACAGGGTGG | 0.0773

Target: APOBEC3A
Experiment: as above
Conditions: shRNA

Row | Sequence | sensor-assay potency score (higher = more potent)
31 | TTAAATTCATCGTAGGTCATGA | 0.00462
32 | TAAAAATCTACTTGATCGGGAG | 0.575
33 | TACATTGAAAATTATTCTGAGA | -1.07
34 | AATCTTACTATTGTGTACTTGG | 0.0307
35 | TGGTCCATCTTGACCGAGGTGC | -0.749
36 | TTGATCGGGAGCATACTGCTTT | 0.642
37 | TTCGTAGCACAGGTAGGTCTTA | -0.473
38 | TTAGTCTAGATATGAAGCCAAA | -1.73
39 | TGCTGGTCCATCTTGACCGAGG | -1.28
40 | TTAAAAATCTACTTGATCGGGA | 0.68
